Source: PubChem BioAssay (EPA / NIEHS)
“And” between values parts separate entries of the source, which are not always exact repeats. Equal entries are not always repeated. Records with an inconclusive call do not appear. Some compounds were tested as several samples or in several runs, with calls that do not always agree. The source made the active and inactive calls. Rule for the calls: active = hit-call score of the fitted dose curve at least 0.9, where 1 is the maximum; inconclusive = response in the unintended direction; inactive = score below 0.9.

Molecular target: Cellular tumor antigen p53 (Homo sapiens) (UniProt P04637)
Test: TOX21_p53_BLA_p4_ratio: Tox21 HCT-116 p53 Agonism Beta-lactamase Assay, Ratio, Phase 4 (AID 2283601)
From the text: TOX21_p53_BLA_p4 is a cell-based, single-readout assay that uses HCT116, a human intestinal cell line, […] in a 1536-well plate.TOX21_p53_BLA_p4_ratio is an assay readout measuring reporter gene via receptor activity and designed using inducible reporter (beta lactamase induction) detected with GAL4 b-lactamase reporter gene. The signal is derived from the ratio of cleaved (ch2) to uncleaved (ch1)reporter gene substrate used as the measure of target activity.Data from the assay component TOX21_p53_BLA_p4_ratio was analyzed into 1 assay endpoint. This assay endpoint, TOX21_p53_BLA_p4_ratio, was analyzed in the positive analysis fitting direction relative to DMSO as the negative control and baseline of activity. Using a type of inducible reporter, gain-of-signal activity can be used to understand changes in the reporter gene as they relate to the gene TP53. Furthermore, this assay endpoint can be referred to as a primary readout, because this assay has produced multiple assay endpoints where this ratio serves a reporter gene function to understand target activity. To generalize the intended target to other relatable targets, this assay endpoint is annotated to the DNA binding intended target family, where the subfamily is tumor suppressor.
Thawing Method: Place 14 mL of pre-warmed thaw medium into a 15 mL of conical tub. Remove the vial of cells to be thawed from liquid nitrogen and thaw rapidly by placing at 37C in a water bath with gentle agitation for 1-2 minutes. Decontaminate the vial by wiping with 70% ethanol before opening in a biological safety cabinet. Transfer the vial contents drop-wise into 14 mL of thaw medium in a sterile 15-mL conical tub. Centrifuge cells at 900 rpm for 4 minutes and resuspend in thaw medium. Transfer contents to the T75 tissue culture flask containing Thaw Medium and place flask in a humidified 37C/5% CO2 incubator. Switch to growth medium at first passage.Propagation Method: Aspirate medium, rinse once in DPBS, add 0.25% Trypsin/EDTA and swirl to coat the cell evenly. Add an equal volume of Growth Medium to inactivate Trypsin after 2-3 minutes incubation at 37C. Centrifuge cells at 900 rpm for 4 minutes and resuspend in growth medium. Cell should be passage or fed at least twice a week.Assay Protocol: Harvest cells from culture in growth medium and resuspend in assay medium. 2.2 Dispense 4000 cells/5 uL/well into 1536-well black/clear bottom plates using a Multidrop dispenser. After the cells were incubated at 37C for 5 hours, 23 nL of compounds dissolved in DMSO were transferred to the assay plate by a PinTool resulting in a 217-fold dilution. Incubate the plates for 16 hours at 37C, 5% CO2. Add 1 uL of 6X LiveBLAzer FRET B/G (CCF4-AM) Substrate Mixture to each well using a BioRAPTR dispenser and incubate the plates at room temperature for 2 hours. Measure fluorescence intensity at 460 and 530 nm emission and 405 nm excitation by an Envision detector. Data is expressed as the ratio of 460nm/530nm emissions. Add 4 uL of Cell-titer Glo to each well using BioRAPTR and incubate the plates at room temperature for 2 hours. Measure fluorescence intensity by a VewLux plate reader.

Sequence of Cellular tumor antigen p53 (Homo sapiens) (P04637 whole entry, looked up): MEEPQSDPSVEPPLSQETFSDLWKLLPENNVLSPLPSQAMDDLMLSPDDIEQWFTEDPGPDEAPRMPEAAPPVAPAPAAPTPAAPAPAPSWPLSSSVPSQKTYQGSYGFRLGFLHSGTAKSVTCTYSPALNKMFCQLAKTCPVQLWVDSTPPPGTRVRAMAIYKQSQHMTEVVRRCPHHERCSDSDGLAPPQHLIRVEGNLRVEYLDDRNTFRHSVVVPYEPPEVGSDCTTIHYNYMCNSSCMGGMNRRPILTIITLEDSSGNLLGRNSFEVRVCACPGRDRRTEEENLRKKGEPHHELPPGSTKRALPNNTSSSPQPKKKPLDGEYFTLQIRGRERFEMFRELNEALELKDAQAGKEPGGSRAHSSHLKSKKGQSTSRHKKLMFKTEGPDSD

SMILES | outcome | AC50
CS/C(C)=N/OC(=O)N(C)SN(C)C(=O)O/N=C(\C)SC | inactive | 
CCON=C(CC)C1=C(O)CC(c2c(C)cc(C)cc2C)CC1=O (stereo not given) | inactive | 
CCCCNC(=O)OCC#CI | inactive | 12.8 µM (active)
Oc1ccccc1-c1ccccc1 | inactive | 
CCNc1nc(Cl)nc(NCC)n1 | inactive | 
CCCC1COC(Cn2cncn2)(c2ccc(Cl)cc2Cl)O1 (stereo not given) | inactive | 
Cc1cc(Cl)ccc1OCC(=O)O | inactive | 
OC(c1ccc(Cl)cc1)(c1cncnc1)c1ccccc1Cl (stereo not given) |  | 63 µM (active)
CCc1nn(C)c(C(=O)NCc2ccc(C(C)(C)C)cc2)c1Cl |  | 76.6 µM (active)
CN(C)C(=S)SSC(=S)N(C)C | inactive | 
CCCCC(CC)COC(=O)c1ccccc1C(=O)OCC(CC)CCCC (stereo not given) | inactive | 
COC(=O)N(OC)c1ccccc1COc1ccn(-c2ccc(Cl)cc2)n1 |  | 1.67 µM (active)
C#CCOS(=O)OC1CCCCC1Oc1ccc(C(C)(C)C)cc1 (stereo not given) | inactive | 
CC(Oc1ccc(Cl)cc1Cl)C(=O)O (stereo not given) | inactive | 
N#Cc1cc(Br)c(O)c(Br)c1 |  | 57.9 µM (active) and 74.3 µM (active)
COC(=O)C=C(C)OP(=O)(OC)OC | inactive | 
CC1=C(C(=O)Nc2ccccc2)SCCO1 | inactive | 
CC(C)C1(C)N=C(c2nc3ccccc3cc2C(=O)O)NC1=O (stereo not given) | inactive | 
N#CC(CCc1ccc(Cl)cc1)(Cn1cncn1)c1ccccc1 (stereo not given) |  | 71.5 µM (active)
CCOC(=O)CC(SP(=S)(OC)OC)C(=O)OCC (stereo not given) | inactive | 

SMILES | outcome | AC50
CO/C=C(/C(=O)OC)c1ccccc1Oc1cc(Oc2ccccc2C#N)ncn1 | inactive | 
COc1nc(NC(C)C)nc(NC(C)C)n1 | inactive | 
CNC(=O)ON=CC(C)(C)SC | inactive | 
CC1COC(Cn2cncn2)(c2ccc(Oc3ccc(Cl)cc3)cc2Cl)O1 (stereo not given) |  | 90.3 µM (active)
C=CCC1=C(C)C(OC(=O)C2C(C=C(C)C)C2(C)C)CC1=O (stereo not given) | inactive | 
C=CC1(C)OC(=O)N(c2cc(Cl)cc(Cl)c2)C1=O (stereo not given) | inactive | 
CNC(=S)S | inactive | 
Fc1ccc(Oc2ccnc3cc(Cl)cc(Cl)c23)cc1 |  | 81.6 µM (active)
CCNc1nc(Cl)nc(NC(C)C)n1 | inactive | 
CC(C)Oc1cc(-n2nc(C(C)(C)C)oc2=O)c(Cl)cc1Cl | inactive | 
COc1nc(C)nc(NC(=O)NS(=O)(=O)c2ccccc2Cl)n1 | inactive | 
CC(C)(C)c1ccc(CSc2cnn(C(C)(C)C)c(=O)c2Cl)cc1 | inactive | 
N#Cc1nn(-c2c(Cl)cc(C(F)(F)F)cc2Cl)c(N)c1S(=O)C(F)(F)F (stereo not given) | inactive | 
CON(C)C(=O)Nc1ccc(Cl)c(Cl)c1 | inactive | 
Cc1ccc(-c2c(Cl)nc(C#N)n2S(=O)(=O)N(C)C)cc1 |  | 17.3 µM (active)
CCCCOC(=O)c1ccccc1C(=O)OCCCC | inactive | 
COc1cnc(OC)n2nc(NS(=O)(=O)c3c(OCC(F)F)cccc3C(F)(F)F)nc12 | inactive | 
COc1ccc(C(c2ccc(OC)cc2)C(Cl)(Cl)Cl)cc1 | inactive | 
O=C(Nc1ccccc1)Nc1ccnc(Cl)c1 |  | 41 µM (active)
